From PubChem
USP30 block: blocks human USP30 ubiquitin-rhodamine cleavage. Q70CQ3. purified USP30, Ub-rhodamine cleavage fluorescence. inhibition, % at 25 µM. actives 5.3% (n = 47,000). AID 1645860
USP28 inh: inhibitors of human USP28 deubiquitinase; inhibition, % at 25 µM; AID 1645857; actives 3% (n = 47,000); Q96RU2; purified USP28, Ub-rhodamine cleavage fluorescence, 30 min
USP17 block: inhibitors of human USP17 deubiquitinase; purified USP17, Ub-rhodamine cleavage fluorescence, 3 h; actives 6.5% (n = 47,000); AID 1645855; inhibition, % at 50 µM; A8MUK1
Target sequence (A8MUK1 whole entry, looked up): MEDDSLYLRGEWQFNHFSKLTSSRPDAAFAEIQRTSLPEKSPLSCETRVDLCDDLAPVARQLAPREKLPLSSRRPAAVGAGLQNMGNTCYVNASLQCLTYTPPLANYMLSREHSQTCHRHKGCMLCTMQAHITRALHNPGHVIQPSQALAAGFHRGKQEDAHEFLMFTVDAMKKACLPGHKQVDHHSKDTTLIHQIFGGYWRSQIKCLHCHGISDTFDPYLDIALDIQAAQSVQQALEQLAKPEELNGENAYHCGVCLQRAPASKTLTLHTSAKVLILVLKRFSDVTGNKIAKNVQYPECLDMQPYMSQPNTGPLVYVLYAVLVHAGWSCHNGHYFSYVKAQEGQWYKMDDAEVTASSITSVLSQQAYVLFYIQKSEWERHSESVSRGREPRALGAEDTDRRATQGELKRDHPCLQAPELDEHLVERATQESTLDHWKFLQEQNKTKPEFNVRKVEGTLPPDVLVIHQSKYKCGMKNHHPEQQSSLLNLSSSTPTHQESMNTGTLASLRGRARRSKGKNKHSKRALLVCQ
An asterisk follows results filed as active; i = inactive; / = not tested or not shown. Only some compounds are listed: those with a hit (about 11% of all), similar ones and a draw of the others. Cut-off read from the data, not from the text of the source: active = inhibition above about 30%; inactive = the rest.

SMILES	USP30 block	USP28 inh	USP17 block
O=c1[nH]c(=O)n(Cc2ccco2)c2c1CN(C1CCCC1)CN2	-16	-9	/
O=C(NCCCN1CCN(c2ccc(F)cc2)CC1)c1ccc2c(=O)n(CCc3ccccc3)c(=O)[nH]c2c1	42*	20	31*
CC1OC2CC(O)C1(O)C1=C2C(O)=C(C(N)=O)C(=N)C1=O (centres undefined)	-23	60*	62*
Cc1cc(C2CCCCCN2C(=O)c2ccco2)no1 (centres undefined)	-9	1	-1
COc1ccc(C)cc1NC(=O)c1ccc(N2CCC(C)CC2)c([N+](=O)[O-])c1	4	-8	-3
O=C(Nc1ccccc1-c1nc(-c2ccccn2)no1)c1cc(Cl)ccc1Cl	60*	44*	56*
O=S(=O)(c1ccc(F)c(Cl)c1)N1CCCC(c2nnc(C(F)(F)F)o2)C1 (centres undefined)	8	0	1
Cc1cc(C)n2nc(C(=O)N3CCCCC3c3[nH]ncc3C)cc2n1 (centres undefined)	-1	-8	0
Cc1c(C)n(-c2ccccc2)c2ncn(CC(=O)NCCCc3ccccc3)c(=O)c12	-1	-2	70*
Cc1cc(CCC2CN(C(=O)c3noc4c3CCCC4)CCO2)ncn1 (centres undefined)	0	3	-52
COc1ccc(CNC(=O)c2ccc(Oc3nccnc3N3CCCCC3)cc2)cc1OC	1	0	-4
CCOc1nc2cccnc2n(CC(=O)Nc2ccc3c(c2)OCO3)c1=O	-174	-36	-52
CCc1ccc(OCC(=O)NCc2csc(-c3ccc(OC)cc3)n2)cc1	-3	0	-14
CC(C)(C)c1nn(-c2ccccc2)c2[nH]c(=O)c(CNC3CC3)cc12	-36	-9	22
Cc1ccc(S(=O)(=O)NCC(=O)OC(C(=O)Nc2cc(C)ccc2C)c2ccccc2)cc1 (centres undefined)	47*	9	51*
Cc1nc(C2CCN(Cc3ccc(F)c(F)c3)C2)cc(=O)[nH]1 (centres undefined)	/	/	12
Fc1ccc(Cn2cc(-c3noc(-c4ccccn4)n3)nn2)cc1	2	9	-19
CCOc1ccc2nc(NC(=O)Cc3ccc(OC)c(OC)c3)sc2c1	i	-11	1
O=C(c1ccncc1)N1CCCC1c1nnn2cc(-c3cccc(F)c3)ccc12 (centres undefined)	-4	-3	-9
O=C(O)CC[C@@H](NC(=O)CCN1C(=O)[C@@H]2Cc3ccccc3CN2C1=O)C(=O)O	27	5	17
O=C(Cn1cncc(C(=O)NC2CCCC2)c1=O)Nc1cccc(F)c1	0	-4	82*
O=C(Nc1ccccc1)C1CCCN(C(=O)c2cc3ccccc3[nH]2)C1 (centres undefined)	33*	9	60*
CCN1[C@H]2CCN(C(=O)c3ccno3)CC[C@@H]2Oc2ccccc2S1(=O)=O	/	/	3
Cc1cccc(NC(=O)c2nn(C)c3ccccc3c2=O)c1	37*	19	64*
COc1ccc(C(=O)N(Cc2ccc(C)cc2)Cc2ccco2)cc1	34*	30	33*
SMILES	USP30 block	USP28 inh	USP17 block
COc1ccc(C(=O)N2CCN(Cc3cc(=O)n4ccccc4n3)CC2)cc1	36*	18	20
Cc1cc(=O)n(CC(=O)Nc2ccccc2F)c(Nc2ccc(F)cc2)n1	83*	39*	44*
COc1cc(C(=O)NC(C)c2ccc3c(c2)OCCO3)cc(OC)c1OC (centres undefined)	8	-2	-13
Cc1cccc(NC(=O)Nc2ccccc2SCc2cc(=O)n3ccccc3n2)c1	-3	1	/
Cc1nc(C(N)=O)c2[nH]c(=O)n(C3CCCCC3)c2n1	-97	-25	-18
Cc1cc(C(=O)Nc2ccccc2Cl)cc2c1N(C)S(=O)(=O)c1ccccc1-2	23	12	6
CC(C)Cn1c(=O)c2sccc2n2c(=O)n(Cc3ccccc3F)nc12	7	-8	-2
CC1(C)Oc2ccc(C(=O)O)cc2[C@@H](O)[C@@H]1O	6	9	-1
Cn1nc(-c2ccccc2)c2cc(C(=O)N3CCOCC3)sc21	12	3	0
CCOC(=O)C1CCN(c2nc3ccccc3n2Cc2cccc(F)c2)CC1	-58	-8	6
O=C(Nc1cccc(Br)c1)c1cc(-c2cccnc2)n[nH]1	71*	43*	8
Cc1cc(C)nc(SCC(=O)N(Cc2ccco2)C2(C(=O)Nc3c(C)cccc3C)CCCCC2)n1	40*	27	58*
C[C@@H]1C(=O)OC2[C@H](O)C34[C@H]5C[C@@H](C(C)(C)C)C36[C@@H](OC(=O)[C@@H]6O)O[C@@]4(C(=O)O5)[C@]21O (some centres undefined)	19	6	8
CN1[C@H]2CCN(C(=O)C3CCC3)CC[C@@H]2Oc2ccccc2S1(=O)=O	4	0	2
COc1cccc(OC)c1C(=O)Nc1ccc2c(c1)CN(C(C)=O)CC2	10	4	10
COc1ccc(-c2noc(CCC3CCCC3)n2)cc1OC	-10	-4	4
O=C(Nc1nc2c(s1)CCCC2C(=O)NCc1ccncc1)c1ccc2c(c1)OCO2 (centres undefined)	7	38*	-15
Cc1c(-c2noc(-c3ccncc3)n2)nnn1Cc1ccccc1	11	3	2
COc1ccc(CCNC(=O)c2ccccc2N2C(=O)N3CCc4c([nH]c5ccc(OC)cc45)[C@@]3(C)C2=O)cc1	41*	-2	43*
Cc1ccc(C(=O)N2CCN(c3cc(-c4cccnc4)[nH]n3)CC2)cc1	2	5	-1
CN(Cc1ccccc1)C(=O)Cn1cnc2c(cnn2C)c1=O	-4	-13	1
COc1ccccc1CNC(=O)CCC(=O)Nc1ccc2nc(N3CCN(C)CC3)cc(C)c2c1	-22	-1	-8
Cc1cccc(NC(=O)CSc2ncnc3c2sc2nc(CC(C)C)c4c(c23)CCC4)c1	34*	9	74*
O=C(C[C@@H]1CCN2C[C@@H]1CCCOc1ccccc1CN(C(=O)Nc1ccccc1)CC2=O)N1CCOCC1	79*	74*	75*
COc1c(C(CC(C)C)OC(C)=O)ccc(Oc2c(O)cc(C)cc2C=O)c1C(=O)O (centres undefined)	-21	23	35*
SMILES	USP30 block	USP28 inh	USP17 block
COc1ccc(C(=O)CSc2nnc(-c3cccnc3)n2-c2ccccc2)cc1	52*	0	42*
O=C(NCCc1ccccc1Cl)c1oc(=O)c2ccccc2c1-c1ccccc1	44*	29	19
Cc1cc(NC(=O)COc2ccc3oc4ccccc4c3c2)no1	21	5	78*
Cc1c(CN2CCOC(c3cccc(-c4ccc(C(N)=O)cc4)n3)C2)cnn1C (centres undefined)	0	-12	-3
O=C(c1cccc2ncccc12)N1CCN(c2ccnc3cc(Cl)ccc23)CC1	-373	-8	-102
O=c1ccc(-c2noc(Cc3cccc(Cl)c3)n2)c[nH]1	-93	68*	-6
COCCCNC(=O)c1ccc(N2CCOc3ccccc32)s1	-18	-13	-5
CSc1cccc(NC(=O)CCc2nc3c(C)nn(-c4ccccc4)c3n(C)c2=O)c1	-1	-1	43*
O=C(Cn1cc(S(=O)(=O)N2CCCCCC2)ccc1=O)Nc1ccccc1	-13	-9	36*
Cc1ccc(-n2nc(C)c3nc(CCC(=O)Nc4ccc5c(c4)OCCO5)c(=O)n(C)c32)cc1	-4	24	1
COc1cccc(-c2cncc(C3CCN(S(=O)(=O)N(C)C)CC3)n2)c1	15	7	1
COc1cccc(C2CCNc3ccccc3N2)c1 (centres undefined)	-134	-23	36*
